Reference: the supplement of paper PMC7156485

System: HCC1569
Assay: H1.0 immunofluorescence intensity relative to DMSO (% of DMSO); higher = stronger H1.0 induction, active = 140 or more
Details: concentration: 10 µM; 24 h
Outline: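 H1.0 nuclear intensity or cell number is expressed as percent of the plate control, with the median of replicates taken. HCC1569 and TDF cells were treated with compounds at 10 µM for 24 h at 37 °C, in triplicate, then fixed and immunostained for H1.0 with DAPI as a nuclear stain. HCC1569 values were smoothed to correct for positional effects.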
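Also: TDF is a line of transformed human dermal fibroblasts of mesenchymal origin.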

H1.0 immunofluorescence intensity, inactive:
CCCCCCCCCCCCCCCC(=O)NCCO [Palmitylethanolamide] 95.5
O=C(O)C=Cc1cnc[nH]1 [4-Imidazoleacrylic acid] 108
C[n+]1cccc(C(=O)O)c1.[Cl-] 92.9
COC1(C2=NCCN2)COc2ccccc2O1.Cl (configuration not stated) 102
O=Nc1ccc2oc(=O)ccc2c1 [6-Nitroso-1,2-benzopyrone] 101
Cn1ccnc1 [1-Methylimidazole] 98.9
OCCN1CCN(CCCN2c3ccccc3Sc3ccc(Cl)cc32)CC1 [Perphenazine] 140
CC(C)NCC(O)COc1ccc(CC(N)=O)cc1 (stereo not drawn) [S(-)-Atenolol] 96.4
O=C(Nc1cccc(C(=O)Nc2ccc(S(=O)(=O)[O-])c3cc(S(=O)(=O)[O-])cc(S(=O)(=O)[O-])c23)c1)Nc1cccc(C(=O)Nc2ccc(S(=O)(=O)[O-])c3cc(S(=O)(=O)[O-])cc(S(=O)(=O)[O-])c23)c1.[Na+].[Na+].[Na+].[Na+].[Na+].[Na+] 96
COc1ncnc(NS(=O)(=O)c2ccc(N)cc2)c1OC [Sulfadoxine] 89.2
COC(=O)[C@@H](N)Cc1ccc(O)c(O)c1.Cl [L-3,4-Dihydroxyphenylalanine methyl ester hydrochloride] 96.8
CN(CC=CC#CC(C)(C)C)Cc1cccc2ccccc12 [Terbinafine] 104
